# Records with an inconclusive call do not appear. Calls of active or inactive are those of the source. Unless noted, no rule for the calls is given here.
# What was measured:
# [1] = circadian clock period modulators, cell-based, LOPAC library, luminescence reporter (AID 2774); settings: circadian reporter cells, at 7 µM, actives lie on both sides;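 also: values are relative to mean of DMSO wells on each plate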
# [2] = system: Hepatitis C virus NS3 helicase; experiment: HCV NS3 helicase inhibitors, primary screen, biochemical, fluorescence polarization, LOPAC1280 library (AID 687035; in the data active = inhibition above about 37%); settings: Purified HCV NS3 helicase, Cy5-dT15 ssDNA binding fluorescence polarization; stronger effect = higher value; concentration not given here
# [3] = Cy5 fluorescence quenching or enhancement artefacts, artefact control for HCV NS3 helicase inhibitor project, biochemical, LOPAC1280 (AID 687037); settings: Cy5-DNA-NS3h complex fluorescence interference counterscreen
# [4] = growth inhibition of DIPG glioma cells, dose response, cell-based, SU-DIPG-XIII, MIPE5.0, CellTiter-Glo, qHTS (AID 1347064; cut-off not given, nearly all actives have AC50 up to about 23 µM;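 as to AC50: cells exposed to compound for 48 hours before the viability read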); settings: SU-DIPG-XIII viability, CellTiter-Glo ATP luminescence
# [5] = LFS_MB_P medulloblastoma growth inhibition, cell-based, chromothripsis tumors, cisplatin or BGB combos (AID 1671449; in the data active = inhibition above about 80%;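 also: cells exposed for 96 hours; 0% = vehicle DMSO and 100% = killing by high DMSO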); settings: LFS_MB_P medulloblastoma cells
# [6] = HDN33 neuroblastoma growth inhibition, cell-based, chromothripsis tumors, cisplatin or BGB combos (AID 1671450; in the data active = inhibition above about 80%;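 also: cells exposed to compound for four days; 0% = vehicle DMSO and 100% = cell killing by high DMSO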); settings: HDN33 neuroblastoma cells, stronger effect = higher value
# [7] = ICB984 medulloblastoma cell growth inhibition, synergistic combos for chromothripsis tumors, cisplatin or BGB combos (AID 1671451); settings: ICB984 medulloblastoma cells, drug combinations, stronger effect = higher value;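 also: cells exposed for 96 hours before readout; 0% = vehicle DMSO and 100% = killing by high DMSO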
# [8] = LFS_MB_1R medulloblastoma cell growth inhibition, synergistic combos for chromothripsis tumors, cisplatin or BGB combos (AID 1671452; in the data active = inhibition above about 80%;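 also: cells exposed for 96 hours before readout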); settings: LFS_MB_1R medulloblastoma cells, stronger effect = higher value
# [9] = HTB85 osteosarcoma cell growth inhibition, synergistic combos for chromothripsis tumors, BGB or cisplatin IC20 combos (AID 1671453; in the data active = inhibition above about 80%;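 also: cells exposed for 96 hours before readout; 0% = vehicle DMSO and 100% = high DMSO killing control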); settings: HTB85 osteosarcoma cells, drug combinations, stronger effect = higher value
# [10] = CRL2098 osteosarcoma cell growth inhibition, synergistic combos for chromothripsis tumors, BGB or cisplatin IC20 combos (AID 1671454; in the data active = inhibition above about 80%;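 also: cells exposed for 96 h before readout; 0% = vehicle DMSO and 100% = killing by high DMSO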); settings: CRL2098 osteosarcoma cells, drug combinations, stronger effect = higher value
# [11] = HD-MB03 medulloblastoma cell growth inhibition, synergistic combos for chromothripsis tumors, BGB or cisplatin IC20 combos (AID 1671455; in the data active = inhibition above about 83%;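 also: 0% = vehicle DMSO and 100% = high DMSO as cytotoxic control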); settings: HD-MB03 medulloblastoma cells, stronger effect = higher value
# [12] = UWB1.289 ovarian carcinoma cell growth inhibition, synergistic combos for chromothripsis tumors, BGB or cisplatin combos (AID 1671456; in the data active = inhibition above about 80%;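 also: cells exposed to compound for four days; 0% = vehicle DMSO and 100% = killing by high DMSO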); settings: UWB1.289 ovarian carcinoma cells, stronger effect = higher value
# [13] = MDA-MB-436 breast carcinoma cell growth inhibition, synergistic combos for chromothripsis tumors, BGB or cisplatin combos (AID 1671458); settings: MDA-MB-436 breast carcinoma growth inhibition, drug combinations, stronger effect = higher value;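 also: cells exposed for 96 hours; 0% = vehicle DMSO and 100% = killing by high DMSO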
# [14] = growth inhibition of BT084 medulloblastoma cells, cell-based, ICGC_MB145, cisplatin and BGB IC40 combos (AID 1671461; in the data active = inhibition above about 80%;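 also: cells exposed to drugs for 96 hours; 0% = vehicle DMSO and 100% = high DMSO full killing control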); settings: drug combinations, stronger effect = higher value
# [15] = growth inhibition of RCMB18 medulloblastoma cells, cell-based, cisplatin and BGB IC40 combos (AID 1671462; in the data active = inhibition above about 80%;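 also: cells exposed to compound for four days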); settings: stronger effect = higher value
# [16] = growth inhibition of CRL1545 osteosarcoma cells, cell-based, cisplatin and BGB IC20 combos (AID 1671464; in the data active = inhibition above about 80%;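 also: cells exposed to compound for 96 hours before readout; 0% = vehicle DMSO and 100% = high DMSO killing control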); settings: stronger effect = higher value
# [17] = growth inhibition of DIPG glioma cells, dose response, cell-based, SU-DIPG-XIII, MIPE4.0, CellTiter-Glo, qHTS (AID 1347061; cut-off not given, nearly all actives have AC50 up to about 37 µM;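 also: cells exposed to compound for 48 hours before readout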); settings: SU-DIPG-XIII viability, CellTiter-Glo ATP luminescence
# [18] = target: NAD(+) hydrolase SARM1 (Homo sapiens) (UniProt Q6SZW1); experiment: SARM1 TIR NADase inhibitors, cell lysate, NAD-Glo luminescence (AID 1508614;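 active = compound whose remaining NAD level is above about 45 nM, limit read from the data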;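 also: higher remaining NAD means stronger inhibition of SARM1 NADase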); settings: SAM-TIR HEK293T lysate NADase, at 1 µM, stronger effect = higher value
# Sequence of NAD(+) hydrolase SARM1 (Homo sapiens) (Q6SZW1 whole entry, looked up): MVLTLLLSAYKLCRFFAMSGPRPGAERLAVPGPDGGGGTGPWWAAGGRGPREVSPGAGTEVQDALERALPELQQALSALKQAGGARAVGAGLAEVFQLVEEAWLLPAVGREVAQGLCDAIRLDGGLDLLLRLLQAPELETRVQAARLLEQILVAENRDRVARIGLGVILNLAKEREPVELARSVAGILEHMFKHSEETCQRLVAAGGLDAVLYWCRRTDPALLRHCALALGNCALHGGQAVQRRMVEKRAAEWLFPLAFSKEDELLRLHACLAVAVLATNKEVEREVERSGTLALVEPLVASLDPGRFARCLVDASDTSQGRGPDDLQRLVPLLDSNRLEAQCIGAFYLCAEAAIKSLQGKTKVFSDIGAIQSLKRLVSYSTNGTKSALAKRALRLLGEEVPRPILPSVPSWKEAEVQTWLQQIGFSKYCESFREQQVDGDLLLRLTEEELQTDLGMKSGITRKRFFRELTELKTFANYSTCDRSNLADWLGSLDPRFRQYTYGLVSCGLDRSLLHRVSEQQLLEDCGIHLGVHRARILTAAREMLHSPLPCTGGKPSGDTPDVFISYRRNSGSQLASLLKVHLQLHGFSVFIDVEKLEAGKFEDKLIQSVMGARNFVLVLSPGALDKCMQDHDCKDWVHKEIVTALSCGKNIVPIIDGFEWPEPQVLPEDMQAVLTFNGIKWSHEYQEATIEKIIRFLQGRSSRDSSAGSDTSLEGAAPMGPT
# [19] = modifiers of HSF1 nuclear foci, imaging, Selleck Cancer Library (AID 1347162; in the data active = plate-normalised HSF1 focus index below about 0.46); settings: human cells, at 10 µM; SSMD: measured here: HSF1 foci SSMD mean; cell count: measured here: cell number; plate-normalised HSF1 focus index: stronger effect = lower value
# [20] = measured here: combination with BGB IC40, at 0.05 µM
# [21] = measured here: with BGB IC20 combination, at 0.5 µM
# [22] = measured here: with cisplatin IC20 combination, at 0.5 µM
# [23] = measured here: combination with cisplatin, at 0.5 µM
smiles,measurement,setting,value
CCOC(=O)Nc1ccc(NCc2ccc(F)cc2)nc1N,period change,[1],-0.33 h (inactive)
same,inhibition,[2],-3% (inactive)
same,fluorescence ratio (interference),[3],1 (inactive)
same,outcome,[4],inactive
same,inhibition,"[5]; at 0.5 µM, stronger effect = higher value",-13% (inactive)
same,inhibition,"[5]; measured here: combination with BGB IC20, at 0.005 µM",-4.33%
same,inhibition,"[5]; measured here: combination with BGB IC40, at 0.005 µM",50.9%
same,inhibition,[5]; [20],-18.8%
same,inhibition,"[5]; measured here: combination with cisplatin, at 0.5 µM, stronger effect = higher value",4.96%
same,inhibition,"[5]; measured here: combination with cisplatin, at 5 µM, stronger effect = higher value",-32.9%
same,inhibition,"[6]; BGB combo, at 5 µM",-49%
same,inhibition,[6]; at 0.5 µM,0.72% (inactive)
same,inhibition,"[6]; cisplatin combo, at 5 µM",-18.8%
same,inhibition,[6]; [21],-18.2%
same,inhibition,[6]; [22],17%
same,inhibition,"[6]; single agent, at 5 µM",-28.3%
same,inhibition,"[7]; BGB IC20 combo, at 0.005 µM",-2.86%
same,inhibition,"[7]; BGB IC40 combo, at 0.005 µM",-6.26%
same,inhibition,"[7]; BGB IC40 combo, at 0.05 µM",-38.3%
same,inhibition,[7]; at 0.5 µM,-14.8% (inactive)
same,inhibition,"[7]; cisplatin combo, at 0.05 µM",-45.5%
same,inhibition,"[7]; cisplatin combo, at 0.5 µM",-9.07%
same,inhibition,"[7]; cisplatin combo, at 5 µM",-15.3%
same,inhibition,"[7]; measured here: 5 uM single agent, at 5 µM",-2.67%
same,inhibition,[8]; at 0.5 µM,-9.81% (inactive)
same,inhibition,[8]; [20],-17%
same,inhibition,[8]; [23],-23.8%
same,inhibition,"[8]; measured here: combination with cisplatin, at 5 µM",-29.7%
same,inhibition,[9]; at 0.5 µM,21.2% (inactive)
same,inhibition,"[9]; measured here: with BGB IC20, at 0.5 µM",57.6%
same,inhibition,"[9]; measured here: with BGB IC20, at 5 µM",10.9%
same,inhibition,"[9]; measured here: with cisplatin IC20, at 0.5 µM",-16.9%
same,inhibition,"[9]; measured here: with cisplatin IC20, at 5 µM",0.401%
same,inhibition,"[9]; single agent, at 5 µM",1.76%
same,inhibition,[10]; at 0.5 µM,-23.9% (inactive)
same,inhibition,"[10]; measured here: combination with BGB at IC20, at 0.5 µM",-12.9%
same,inhibition,"[10]; measured here: combination with cisplatin at IC20, at 0.5 µM",-33.8%
same,inhibition,[11]; at 0.5 µM,-9% (inactive)
same,inhibition,"[11]; measured here: combo with BGB at IC20, at 0.5 µM",-9.72%
same,inhibition,"[11]; measured here: combo with cisplatin at IC20, at 0.5 µM",-9.37%
same,inhibition,[12]; at 0.5 µM,4.04% (inactive)
same,inhibition,"[12]; measured here: inhibition with BGB combination, at 0.05 µM",-16.5%
same,inhibition,"[12]; measured here: inhibition with cisplatin combination, at 0.05 µM",-2.73%
same,inhibition,[13]; at 0.5 µM,-12.4% (inactive)
same,inhibition,"[13]; measured here: BGB combination, at 0.5 µM",-4.35%
same,inhibition,"[13]; measured here: BGB combination, at 5 µM",-17.6%
same,inhibition,"[13]; measured here: cisplatin combination, at 0.5 µM",-28%
same,inhibition,"[13]; measured here: cisplatin combination, at 5 µM",-26.4%
same,inhibition,[14]; at 0.5 µM,3.08% (inactive)
same,inhibition,"[14]; cisplatin combination, at 0.5 µM",2.67%
same,inhibition,"[14]; cisplatin combination, at 5 µM",-33.2%
same,inhibition,"[14]; measured here: BGB IC40 combination 0.05 uM, at 0.05 µM",71.5%
same,inhibition,"[14]; single agent, at 5 µM",2.9%
same,inhibition,[15]; at 0.5 µM,-10.8% (inactive)
same,inhibition,"[15]; cisplatin combo, at 5 µM",-27%
same,inhibition,"[15]; measured here: BGB IC40 combination, at 0.05 µM",4.05%
same,inhibition,[15]; [23],-15.1%
same,inhibition,"[15]; single agent, at 5 µM",-7.25%
same,inhibition,[16]; at 0.5 µM,5.77% (inactive)
same,inhibition,[16]; [21],-17.8%
same,inhibition,[16]; [22],16.2%
same,inhibition,"[16]; single agent, at 0.05 µM",-4.81%
same,inhibition,"[16]; single agent, at 5 µM",-34.9%
CC1=C(C)C(=O)C(CCCCC#CCCCC#CCO)=C(C)C1=O,period change,[1],-0.105 h (inactive)
same,inhibition,[2],-2% (inactive)
same,fluorescence ratio (interference),[3],1 (inactive)
CN(c1nccc(=O)[nH]1)C1CCN(c2nc3ccccc3n2Cc2ccc(F)cc2)CC1,outcome,[17],inactive
CCCCC(CC)COC(=O)C(C#N)=C(c1ccccc1)c1ccccc1 (centres undefined),remaining NAD,[18],10 nM (inactive)
O[C@@H](CNC[C@H](O)[C@H]1CCc2cc(F)ccc2O1)[C@@H]1CCc2cc(F)ccc2O1,outcome,[17],inactive
COC(=O)N[C@H](C(=O)N[C@@H](Cc1ccccc1)[C@@H](O)CN(Cc1ccc(-c2ccccn2)cc1)NC(=O)[C@@H](NC(=O)OC)C(C)(C)C)C(C)(C)C,outcome,[17],inactive
COc1cc(NCc2ccc3nc(N)nc(N)c3c2C)cc(OC)c1OC,AC50,[4],7.42 µM (active)
C[C@]12CC[C@@H]3c4ccc(O)cc4C[C@@H](CCCCCCCCCS(=O)CCCC(F)(F)C(F)(F)F)[C@H]3[C@@H]1CC[C@@H]2O (some centres undefined),inhibition,[2],0% (inactive)
same,fluorescence ratio (interference),[3],0.9 (inactive)
same,outcome,[17],inactive
same,SSMD,[19],2.09
same,cell count,[19],7000
same,plate-normalised HSF1 focus index,[19],1.13 (inactive)
same,remaining NAD,[18],10 nM (inactive)
O=C(O)c1cccc(-c2noc(-c3ccccc3F)n2)c1,outcome,[17],inactive
N[C@@H](COP(=O)(O)O)C(=O)O,period change,[1],0.04 h (inactive)
same,inhibition,[2],-1% (inactive)
same,fluorescence ratio (interference),[3],1 (inactive)
same,remaining NAD,[18],10 nM (inactive)
CC(C)(C)c1ccc(C(=O)CCCN2CCC(OC(c3ccccc3)c3ccccc3)CC2)cc1,inhibition,[2],3% (inactive)
same,fluorescence ratio (interference),[3],1 (inactive)
NC(=O)c1cn(Cc2c(F)cccc2F)nn1,inhibition,[2],-5% (inactive)
same,fluorescence ratio (interference),[3],1 (inactive)
COC(=O)C1=C(C)NC(C)=C(C(=O)OC(C)(C)CN(C)CCC(c2ccccc2)c2ccccc2)C1c1cccc([N+](=O)[O-])c1 (centres undefined),inhibition,[2],3% (inactive)
same,fluorescence ratio (interference),[3],1 (inactive)
